IC50, IC90 and percent growth data for 14 molecules are collected here from the supplement of paper PMC5940239.

Assay [1] has as its system Madurella mycetomatis MM55. The settings on record: 7 days.
The test system of assay [2] is Madurella mycetomatis MM55. The assay can be described thus: IC90; higher = less potent. The settings on record: 7 days.
Assay [3] concerns Madurella mycetomatis MM55. The assay can be described thus: percent growth relative to solvent control; higher = less inhibition, active = 20 or less. Conditions: 100 µM; 7 days.

In turn, `CO/C=C(/C(=O)OC)c1ccccc1Oc1cc(Oc2ccccc2C#N)ncn1` displayed an IC50 in assay [1] of 0.6 µM. Further, in assay [2], the IC90 is 20.4 µM. Moreover, in assay [3], the percent growth is 1.6% (active).
`Cc1nn(C)c(C)c1NS(=O)(=O)c1c(Cl)cc(-c2ccnc(N3CCNCC3)c2)cc1Cl`: in assay [3], the percent growth is 86% (inactive).
On the same count and under the same terms, to `O=C1O[C@@H](COc2ccon2)CN1c1cc(F)c(C2=CCN(Cc3ccccc3)CC2)c(F)c1` belongs 20.9% (inactive).
As to `Cc1cccc(C(=O)Nc2ccnc(N(C)C3CCN(CC(C)C)CC3)c2)c1`, the IC50 in assay [1] came to 26.2 µM. For the same molecule, the IC90 in assay [2] worked out at 53.4 µM. Further, the percent growth in assay [3] is 1.78% (active).
For `CCc1nn(C)c(C(=O)NCc2ccc(Oc3ccc(C)cc3)cc2)c1Cl`, the percent growth in assay [3] was 46.6% (inactive).
As for `CC1COC(Cn2cncn2)(c2ccc(Oc3ccc(Cl)cc3)cc2Cl)O1` (centres undefined), in assay [3], the percent growth was 0.489% (active).
For `CO[C@@H]1CN(c2ccc(C#CC3(O)CN4CCC3CC4)c(Cc3ccccc3)n2)C[C@H]1O` (some centres undefined), the percent growth in assay [3] is 81.3% (inactive).
Regarding `Cc1nn(Cc2ccccc2)c(Cl)c1C(=O)NC1CCCCCC1`, the percent growth in assay [3] was 91.1% (inactive).
`Nc1c2c(nc3sc4c(c13)CCCC4)CCCC2` yielded an IC50 in assay [1] of 9.7 µM. In assay [2], this molecule registered an IC90 of 16.4 µM. In assay [3], the percent growth is -0.0392% (active).
`CO/N=C(\C(=O)OC)c1ccccc1CO/N=C(\C)c1cccc(C(F)(F)F)c1`: the half-inhibitory concentration (IC50) in assay [1] stood at 1.05 µM. In assay [2], the IC90 was 28.1 µM. Further, the percent growth in assay [3] was 0.385% (active).
Take `CC(C)(C)C(O)C(Oc1ccc(-c2ccccc2)cc1)n1cncn1` (centres undefined): the percent growth in assay [3] is -0.373% (active).
As for `O=C1O[C@@H](CO)CN1c1cc(F)c(C2=CCN(Cc3ccccc3)CC2)c(F)c1`, the percent growth in assay [3] is 70.2% (inactive).
The molecule `CC1(C)OB(O)c2ccc(C3=NOC(c4cc(Cl)c(F)c(Cl)c4)(C(F)(F)F)C3)cc21` (centres undefined) gave an IC50 in assay [1] of 11.7 µM. Further, the IC90 in assay [2] amounted to 19.4 µM. The percent growth in assay [3] was -0.6% (active).
Regarding `Cc1cc(C2=NOC(c3cc(Cl)c(F)c(Cl)c3)(C(F)(F)F)C2)ccc1C(=O)NCc1ccc2c(c1)C(C)(C)OB2O` (centres undefined), in assay [3], the percent growth was 124% (inactive).

Broadly, the IC50 is the concentration needed to halve the response being measured. As usually defined, the IC90 is the point of the concentration-response curve where the effect stands at 90%.
